Reference: PubChem BioAssay AID1159580 (chemical genetic matrix, 2015)
The campaign covered roughly 5,500 compounds. About 2,000 (36%) were called active. Roughly 18% stayed inconclusive and do not appear here. Cut-off read from the data, not from the text of the source: active = normalized growth mostly below about 0.91 (no sharp cut-off); inconclusive = no clear call, values can overlap the other calls; inactive = mostly above about 0.92. The list shows a part of the results.

Assay: chemical genetic growth profiling, strain panel (AID 1159580);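 note: tested at 20 µM; growth read once vehicle control cultures reached saturation at 30 °C; 1 = growth at the plate median or of vehicle wells; lower values mean less growth of the strain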
Conditions: growth OD

Measured: normalized growth

CC(=O)OCC(=O)[C@@]1(O)CCC2C3CCC4=CC(=O)CC[C@]4(C)[C@@]3(F)[C@@H](O)C[C@@]21C (stereo partly specified)
inactive: S. cerevisiae deletion strains, locus YJR066W, strain TOR1, active compounds read low 0.939 | S. cerevisiae deletion strains, locus YKL009W, strain mrt4, active compounds read low 0.973 | S. cerevisiae deletion strains, locus YKL068W, active compounds read low 1.01 | S. cerevisiae deletion strains, locus YKL085W, strain MDH1 (second series), active compounds read low 1.01 | S. cerevisiae deletion strains, locus YKL085W, strain MDH1, active compounds read low 1.01 | S. cerevisiae deletion strains, locus YKL160W, strain elf1, active compounds read low 1.03 | S. cerevisiae deletion strains, locus YKL190W, strain CNB1, active compounds read low 1 | S. cerevisiae deletion strains, locus YKR001C, strain vps1, active compounds read low 0.987 | S. cerevisiae deletion strains, locus YKR026C, strain gcn3, active compounds read low 1.02 | S. cerevisiae deletion strains, locus YKR091W, strain srl3, active compounds read low 1 | S. cerevisiae deletion strains, locus YLL001W, strain dnm1, active compounds read low 1.03 | S. cerevisiae deletion strains, locus YLL026W, active compounds read low 1.01 | S. cerevisiae deletion strains, locus YLL041C, strain sdh2, active compounds read low 1.01 | S. cerevisiae deletion strains, locus YLR027C, strain aat2, active compounds read low 1.02 | S. cerevisiae deletion strains, locus YLR039C, strain RIC1, active compounds read low 1.04 | S. cerevisiae deletion strains, locus YLR058C, strain SHM2, active compounds read low 1.01 | S. cerevisiae deletion strains, locus YLR102C, strain apc9, active compounds read low 1.01 | S. cerevisiae deletion strains, locus YLR113W, strain HOG1, active compounds read low 0.992 | S. cerevisiae deletion strains, locus YLR221C, strain rsa3, active compounds read low 1.02 | S. cerevisiae deletion strains, locus YLR258W, strain gsy2, active compounds read low 1.01 | S. cerevisiae deletion strains, locus YLR262C, strain YPT6 (second series), active compounds read low 1.03 | S. cerevisiae deletion strains, locus YLR262C, strain YPT6, active compounds read low 1.01 | S. cerevisiae deletion strains, locus YLR268W, strain sec22, active compounds read low 0.985 | S. cerevisiae deletion strains, locus YLR320W, strain mms22, active compounds read low 1.05 | S. cerevisiae deletion strains, locus YLR330W, strain CHS5, active compounds read low 1.01 | S. cerevisiae deletion strains, locus YLR342W, strain FKS1 (second series), active compounds read low 1.02 | S. cerevisiae deletion strains, locus YLR342W, strain FKS1, active compounds read low 1.01 | S. cerevisiae deletion strains, locus YLR357W, strain rsc2, active compounds read low 1.01 | S. cerevisiae deletion strains, locus YLR370C, strain arc18, active compounds read low 1.02 | S. cerevisiae deletion strains, locus YLR371W, strain rom2, active compounds read low 1 | S. cerevisiae deletion strains, locus YLR384C, strain iki3, active compounds read low 1.02 | S. cerevisiae deletion strains, locus YLR418C, strain cdc73, active compounds read low 1.01 | S. cerevisiae deletion strains, locus YML016C, strain PPZ1, active compounds read low 1 | S. cerevisiae deletion strains, locus YML032C, strain rad52, active compounds read low 0.992 | S. cerevisiae deletion strains, locus YML120C, strain ndi1, active compounds read low 1.03 | S. cerevisiae deletion strains, locus YML124C, strain tub3, active compounds read low 1.01 | S. cerevisiae deletion strains, locus YMR058W, strain fet3, active compounds read low 1.02 | S. cerevisiae deletion strains, locus YMR078C, strain ctf18, active compounds read low 1.01 | S. cerevisiae deletion strains, locus YMR125W, strain sto1, active compounds read low 1.01 | S. cerevisiae deletion strains, locus YMR129W, active compounds read low 1.01 | S. cerevisiae deletion strains, locus YMR205C, strain PFK2, active compounds read low 1.02 | S. cerevisiae deletion strains, locus YMR223W, strain ubp8, active compounds read low 1.03 | S. cerevisiae deletion strains, locus YMR231W, strain pep5, active compounds read low 1.01 | S. cerevisiae deletion strains, locus YMR307W, strain GAS1, active compounds read low 1.01 | S. cerevisiae deletion strains, locus YNL067W, strain RPL9B, active compounds read low 0.998 | S. cerevisiae deletion strains, locus YNL071W, strain lat1, active compounds read low 1.02 | S. cerevisiae deletion strains, locus YNL128W, strain TEP1, active compounds read low 1.02 | S. cerevisiae deletion strains, locus YNL153C, strain GIM3, active compounds read low 1.01 | S. cerevisiae deletion strains, locus YNL183C, strain NPR1, active compounds read low 0.957 | S. cerevisiae deletion strains, locus YNL209W, strain ssb2, active compounds read low 1.01 | S. cerevisiae deletion strains, locus YNL233W, strain BNI4, active compounds read low 1 | S. cerevisiae deletion strains, locus YNL248C, strain rpa49, active compounds read low 1.02 | S. cerevisiae deletion strains, locus YNL271C, strain bni1, active compounds read low 1.01 | S. cerevisiae deletion strains, locus YNL298W, strain CLA4, active compounds read low 0.986 | S. cerevisiae deletion strains, locus YNL307C, strain MCK1, active compounds read low 1.02 | S. cerevisiae deletion strains, locus YNL322C, strain KRE1 (second series), active compounds read low 1.02 | S. cerevisiae deletion strains, locus YNR049C, strain mso1, active compounds read low 1.01 | S. cerevisiae deletion strains, locus YNR052C, strain pop2, active compounds read low 1 | S. cerevisiae deletion strains, locus YOL012C, strain htz1 0.967 | S. cerevisiae deletion strains, locus YOL147C, strain pex11, active compounds read low 1 | S. cerevisiae deletion strains, locus YOR001W, strain rrp6, active compounds read low 1 | S. cerevisiae deletion strains, locus YOR061W, strain CKA2, active compounds read low 1.01 | S. cerevisiae deletion strains, locus YOR069W, strain VPS5, active compounds read low 1.01 | S. cerevisiae deletion strains, locus YOR070C, strain gyp1, active compounds read low 1.03 | S. cerevisiae deletion strains, locus YOR080W, strain dia2, active compounds read low 1.01 | S. cerevisiae deletion strains, locus YOR083W, strain WHI5, active compounds read low 1.03 | S. cerevisiae deletion strains, locus YOR106W, strain vam3, active compounds read low 1.03 | S. cerevisiae deletion strains, locus YOR136W, strain idh2, active compounds read low 0.989 | S. cerevisiae deletion strains, locus YOR144C, strain elg1, active compounds read low 1 | S. cerevisiae deletion strains, locus YOR184W, strain ser1, active compounds read low 0.997 | S. cerevisiae deletion strains, locus YOR231W, strain MKK1, active compounds read low 1 | S. cerevisiae deletion strains, locus YOR265W, strain rbl2, active compounds read low 1.02 | S. cerevisiae deletion strains, locus YOR270C, strain vph1, active compounds read low 1.03 | S. cerevisiae deletion strains, locus YOR290C, strain snf2, active compounds read low 0.997 | S. cerevisiae deletion strains, locus YOR316C, strain cot1, active compounds read low 1.01 | S. cerevisiae deletion strains, locus YPL051W, strain arl3, active compounds read low 1.04 | S. cerevisiae deletion strains, locus YPL078C, strain atp4, active compounds read low 1.02 | S. cerevisiae deletion strains, locus YPL106C, strain sse1, active compounds read low 1.02 | S. cerevisiae deletion strains, locus YPL240C, strain hsp82, active compounds read low 0.994 | S. cerevisiae deletion strains, locus YPL256C, strain CLN2, active compounds read low 1 | S. cerevisiae deletion strains, locus YPR119W, strain clb2, active compounds read low 0.997 | S. cerevisiae deletion strains, locus YPR141C, strain kar3, active compounds read low 1 | S. cerevisiae deletion strains, locus YPR163C, strain tif3, active compounds read low 1 | S. cerevisiae deletion strains, locus YPR167C, strain met16, active compounds read low 0.999 | S. cerevisiae deletion strains, strain wtn01, active compounds read low 0.995 | S. cerevisiae strains, strain wild type, active compounds read low 1.01
